Assay results as given in PubChem BioAssay.
Active and inactive are the calls of the source.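 Rule for the calls, unless noted: active = inhibition above 20% together with a positive visual image hit; inconclusive = visual image hit but inhibition not above 20%; inactive = no visual image hit.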

Tests used:
[1] = inhibitors of TNFa-induced NFkB p65 translocation, primary screen, imaging, HUVEC, MLSMR starter and 10KST1 sets (AID 438); conditions: HUVEC TNFa-induced p65 nuclear translocation; cell count: measured here: nuclei count (cytotoxicity indicator), at 2.08 µM; inhibition: at 2 µM, stronger effect = higher value, 0% TNFa-plus-vehicle, 100% no-TNFa wells;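 note: compound added about 3h40 before a 20 min TNFalpha stimulation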;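 for inhibition: signal is the nuclear over cytoplasmic p65 intensity ratio per well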
[2] = inhibitors of mutant huntingtin aggregation, primary screen, imaging, exon1htt(103Q)mCFP cells, high-content imaging (AID 483;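 active = visual image review flags a hit and inhibition of aggregation exceeds 20%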;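 note: compound exposure lasted 3 days before fixation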;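 for nuclei count: percent of the per-plate median nuclei count of sample wells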); conditions: exon1htt(103Q)mCFP cell line, aggregate imaging, at 2 µM; inhibition of aggregation: stronger effect = higher value; nuclei count: measured here: cell count, toxicity
[3] = inhibitors of E-selectin induction by TNFa, primary screen, imaging, HUVEC, immunofluorescence, MLSMR starter and 10KST1 sets (AID 487;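 active = visually confirmed hit in the image check and inhibition above 20%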;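 for inhibition: signal is fraction of cell area covered by stained E-selectin grains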;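 for nuclei count: 100% = median nuclei count of all wells on the same plate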); conditions: HUVEC TNFalpha-induced E-selectin immunofluorescence imaging, at 2 µM; inhibition: stronger effect = higher value; nuclei count: measured here: cell number, toxicity
[4] = target: Voltage-gated potassium channel subunit beta-2 (Rattus norvegicus) (UniProt P62483); assay: KvBeta enzyme negative modulators, primary screen, biochemical, NADPH fluorescence (AID 622;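 active = fluorescence slope higher than the sample average by over 3 SD, cut at about -0.22 in these data, passing the limit was not always enough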;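 note: slope of raw intensity against log time taken from 70 to 1610 s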); conditions: recombinant KvBeta, 4-cyanobenzaldehyde reduction, at 10 µM, stronger effect = higher value
Sequence of Voltage-gated potassium channel subunit beta-2 (Rattus norvegicus) (P62483 whole entry, looked up): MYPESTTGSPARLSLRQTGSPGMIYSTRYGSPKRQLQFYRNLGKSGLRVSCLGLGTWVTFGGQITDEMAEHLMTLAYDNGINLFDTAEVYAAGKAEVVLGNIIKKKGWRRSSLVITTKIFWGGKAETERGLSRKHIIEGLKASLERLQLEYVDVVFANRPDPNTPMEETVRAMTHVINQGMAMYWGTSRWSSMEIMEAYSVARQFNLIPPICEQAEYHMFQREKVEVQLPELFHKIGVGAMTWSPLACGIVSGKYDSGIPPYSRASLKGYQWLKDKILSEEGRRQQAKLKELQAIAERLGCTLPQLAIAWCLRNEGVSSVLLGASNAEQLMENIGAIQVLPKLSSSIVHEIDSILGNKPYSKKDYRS

[5] = target: Voltage-gated potassium channel subunit beta-2 (Rattus norvegicus) (UniProt P62483); assay: KvBeta positive modulators, primary screen, biochemical, NADPH fluorescence (AID 623;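 active = NADPH fluorescence slope more negative than the mean of all samples by about 3 SD, 99.7% confidence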;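 note: fluorescence intensity change per second fitted from 20 to 320 s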); conditions: Recombinant KvBeta, NADPH fluorescence decrease slope, 10 min; at 10 µM; stronger effect = lower value
[6] = target: Alpha-2C adrenergic receptor (Homo sapiens) (UniProt P18825); assay: modulators of alpha2C/GIRK thallium flux, primary screen, cell-based, HEK293 alpha2C/GIRK1/2 (AID 624;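 active = fluorescence slope after compound addition differing from the mean of all screened samples at 99.7% confidence, in either direction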;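 note: slope of fluorescence ratio to pre-addition baseline per second over 15 to 24 s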); conditions: thallium flux BTC fluorescence, at 10 µM, actives lie on both sides
Sequence of Alpha-2C adrenergic receptor (Homo sapiens) (P18825 whole entry, looked up): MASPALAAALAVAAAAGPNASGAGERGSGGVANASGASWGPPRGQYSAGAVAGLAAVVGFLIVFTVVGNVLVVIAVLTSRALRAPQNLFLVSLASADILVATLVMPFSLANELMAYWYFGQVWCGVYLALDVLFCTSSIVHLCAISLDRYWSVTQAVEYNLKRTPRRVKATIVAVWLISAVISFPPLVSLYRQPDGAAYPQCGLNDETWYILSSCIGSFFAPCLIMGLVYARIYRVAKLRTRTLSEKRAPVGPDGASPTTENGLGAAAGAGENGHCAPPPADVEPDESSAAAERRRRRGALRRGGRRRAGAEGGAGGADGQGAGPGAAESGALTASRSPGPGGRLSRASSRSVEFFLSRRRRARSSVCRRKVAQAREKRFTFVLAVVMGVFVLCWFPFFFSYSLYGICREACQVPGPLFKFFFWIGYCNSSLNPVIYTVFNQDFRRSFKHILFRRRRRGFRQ

[7] = inhibitors of Sendai virus-induced IRF3 signaling, primary screen, TLR/RLR signaling modifier project, cell-based, Sendai virus stimulus, luciferase, 10K MLSCN set (AID 602276;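 active = inhibition at or above 50% at 10 µM; inactive = inhibition below 50%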;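 note: firefly luciferase from ISG56 promoter only with Renilla not read in this screen; 0% = Sendai virus plus DMSO and 100% = medium plus DMSO without virus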); conditions: HEK293 RL24 IRF3 luciferase reporter, at 10 µM, stronger effect = higher value
[8] = inhibitors of poly I:C-induced TLR3 signaling, primary screen, cell-based, poly I:C stimulus, luciferase, 10K MLSCN set (AID 602277;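 active = inhibition of the reporter signal at or above 50%; inactive = inhibition below 50%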); conditions: HEK293-TLR3 RL24 IRF3 luciferase reporter, at 10 µM, stronger effect = higher value

| SMILES | cell count [1] | inhibition [1] | inhibition of aggregation [2] | nuclei count [2] | inhibition [3] | nuclei count [3] | fluorescence slope [4] | NADPH fluorescence slope [5] | slope [6] | inhibition [7] | inhibition [8] |
| --- | --- | --- | --- | --- | --- | --- | --- | --- | --- | --- | --- |
| Cc1[nH]nc2c1C1(C(=O)N(Cc3ccc(Cl)cc3)c3ccccc31)C(C#N)=C(N)O2 (stereo not drawn) | 358 | 1.4% (inactive) | -1.1% (inactive) | 101% | -24.6% (inactive) | 114% | -0.338 (inactive) | -3.4e-05 (inactive) | 0.00523 (inactive) | 12.5% (inactive) | 0.315% (inactive) |
| O=C(Cn1nc(Cc2ccncc2)c2ccccc2c1=O)N1CCN(C(=O)c2ccco2)CC1 | 780 | -7.3% (inactive) | -29.3% (inactive) | 110% | -15.2% (inactive) | 112% | -0.58 (inactive) | -2.7e-05 (inactive) | 0.0062 (inactive) | -0.346% (inactive) | 21.1% (inactive) |
| O=C(Nc1sc2c(c1C(=O)NCc1ccco1)CCCC2)c1ccc2c(c1)OCO2 | 563 | -10.1% (inactive) | 2.5% (inactive) | 103% | -56% (inactive) | 117% | -0.517 (inactive) | 3.8e-06 (inactive) | 0.00669 (inactive) | -29.8% (inactive) | -179% (inactive) |
| O=C(CCn1c(=S)[nH]c2cc3c(cc2c1=O)OCO3)N1CCN(C2CCCCC2)CC1 | 473 | 4.3% (inactive) | 4.1% (inactive) | 129% | 28.2% (inactive) | 85.3% | -0.476 (inactive) | -9.8e-07 (inactive) | 0.00668 (inactive) | 3.29% (inactive) | 33.1% (inactive) |
| Cc1nnc(SCc2cc(=O)[nH]c(N3CCCCC3)n2)s1 | 639 | 5% (inactive) | 0.6% (inactive) | 96.3% | 14.7% (inactive) | 107% | -0.592 (inactive) | -3.2e-05 (inactive) | 0.00759 (inactive) | 13.1% (inactive) | 19.7% (inactive) |
| COc1ccc(C(=O)Nc2ccc(S(=O)(=O)NC(C)=O)cc2)cc1 | 568 | 2.4% (inactive) | 21.1% (inactive) | 92.1% | 9.3% (inactive) | 107% | -0.494 (inactive) | -2.4e-05 (inactive) | 0.00509 (inactive) | 10.3% (inactive) | 6.87% (inactive) |
| O=C1CC(c2ccccc2)CC(O)=C1C=NCCN1CCOCC1 (stereo not drawn) | 541 | -2.9% (inactive) | 24.1% (inactive) | 94.3% | 37.7% (inactive) | 99.1% | -0.441 (inactive) | 1.8e-05 (inactive) | 0.00626 (inactive) | 7.02% (inactive) | 31.4% (inactive) |
| c1ccc(CCn2nnnc2CN2CCN(C3CCCC3)CC2)cc1 | 290 | -15.4% (inactive) | -9.3% (inactive) | 112% | -40.7% (inactive) | 118% | -0.604 (inactive) | -4.3e-05 (inactive) | 0.0058 (inactive) | -0.279% (inactive) | 20.4% (inactive) |
| CCOCCCNC(=O)CS(=O)(=O)Cc1nc(-c2cccc(OC)c2)oc1C | 558 | -43.9% (inactive) | 16% (inactive) | 65.2% | -6.1% (inactive) | 97.9% | -0.596 (inactive) | 4.7e-07 (inactive) | 0.00578 (inactive) | 12.4% (inactive) | 33.7% (inactive) |
| COc1ccc(S(=O)(=O)N2CCOCC2)cc1C(=O)Nc1cc(C)on1 | 225 | 1.1% (inactive) | -3.3% (inactive) | 96.6% | 38.6% (inactive) | 76.9% | -0.436 (inactive) | -3.9e-05 (inactive) | 0.00355 (inactive) | -8.66% (inactive) | 12.5% (inactive) |
| CCCS(=O)(=O)N1CCN(C(=O)c2cccnc2)CC1 | 374 | 5.5% (inactive) | -5.9% (inactive) | 98.3% | 18.3% (inactive) | 114% | -0.431 (inactive) | -6.9e-05 (inactive) | 0.0059 (inactive) | 8.38% (inactive) | 19.6% (inactive) |
| O=C(Nc1nnc(CCN2CCCCC2)s1)C1CCCCC1 | 455 | -11.2% (inactive) | 7% (inactive) | 113% | -31.8% (inactive) | 102% | -0.411 (inactive) | -6e-05 (inactive) | 0.00451 (inactive) | 15.1% (inactive) | 16.5% (inactive) |
| CSCCC(NC(=O)c1ccco1)C(=O)OC(C)C(=O)NC(=O)NC1CCCCC1 (stereo not drawn) | 538 | -6.1% (inactive) | 7.6% (inactive) | 88% | -79.7% (inactive) | 100% | -0.485 (inactive) | 1e-05 (inactive) | 0.00394 (inactive) | 13.1% (inactive) | 20.3% (inactive) |
| CC(=O)c1sc(NC(=O)C2COc3ccccc3O2)nc1C (stereo not drawn) | 604 | -0.3% (inactive) | 24.9% (inactive) | 87.8% | 19.7% (inactive) | 104% | -0.586 (inactive) | -2.4e-05 (inactive) | 0.00774 (inactive) | 15.8% (inactive) | -48.7% (inactive) |
| COC(=O)c1[nH]c2c(c1C)C(=O)CC(c1cc(OC)ccc1OC)C2 (stereo not drawn) | 546 | -4.2% (inactive) | 30.2% (inactive) | 81% | -36.2% (inactive) | 114% | -0.573 (inactive) | -1.2e-05 (inactive) | 0.00652 (inactive) | 38.3% (inactive) | 21.5% (inactive) |
| COc1ccccc1CN1CC(C(=O)NCc2cccnc2)CC1=O (stereo not drawn) | 536 | -8% (inactive) | 4.9% (inactive) | 91.5% | -0.1% (inactive) | 113% | -0.502 (inactive) | -2.4e-05 (inactive) | 0.00742 (inactive) | 7.79% (inactive) | 29.2% (inactive) |
| Cc1csc(SCCn2c(N3CCCC3)nc3c2c(=O)[nH]c(=O)n3C)n1 | 445 | 53.9% (active) | -7.1% (inactive) | 110% | -26.1% (inactive) | 127% | -0.38 (inactive) | -3.1e-05 (inactive) | 0.00532 (inactive) | 1.74% (inactive) | 16.5% (inactive) |
| COc1ccc(CN(C(=O)CSc2nnc(-c3ccccc3F)o2)c2ccc(F)cc2)cc1 | 560 | -14.3% (inactive) | 15% (inactive) | 85.2% | -118% (inactive) | 123% | -0.421 (inactive) | -3.9e-05 (inactive) | 0.0074 (inactive) | 8.03% (inactive) | 9.3% (inactive) |
| O=C(Cn1nc(Cc2cccnc2)c2ccccc2c1=O)NCC1CCCO1 (stereo not drawn) | 461 | 6.1% (inactive) | 12.1% (inactive) | 69.2% | -96.1% (inactive) | 115% | -0.553 (inactive) | -2.6e-06 (inactive) | 0.00713 (inactive) | 11.5% (inactive) | 29.9% (inactive) |
| O=C(NCc1cccs1)c1cc2c(s1)CCCC2 | 377 | -16.3% (inactive) | 5.1% (inactive) | 89.1% | -21.4% (inactive) | 126% | -0.479 (inactive) | 6e-05 (inactive) | 0.0052 (inactive) | -44.6% (inactive) | -105% (inactive) |
| CC(Oc1ccccc1)C(=O)NC1CC(C)(C)NC(C)(C)C1 (stereo not drawn) | 386 | 0.2% (inactive) | 4.3% (inactive) | 89.9% | 13.8% (inactive) | 102% | -0.261 (inactive) | -3.5e-05 (inactive) | 0.00587 (inactive) | 17.4% (inactive) | 26.2% (inactive) |
| OC(CCN1CCOCC1)(c1ccc(Cl)cc1)C1CCCCC1 (stereo not drawn) | 663 | -1% (inactive) | -1.2% (inactive) | 48.5% | 37.9% (inactive) | 120% | -0.588 (inactive) | -2.6e-05 (inactive) | 0.00224 (inactive) | -9.83% (inactive) | -48.9% (inactive) |
| O=C(Cc1cccs1)Nc1nnc(CCc2ccccc2)s1 | 382 | 1.5% (inactive) | 15.6% (inactive) | 110% | -152% (inactive) | 117% | -0.437 (inactive) | -5.5e-05 (inactive) | 0.00318 (inactive) | 9.85% (inactive) | 31.2% (inactive) |
| COc1cc2c(cc1OC)CN(C(=O)CSc1nc3[nH]ncc3c(=O)n1-c1ccccc1)CC2 | 509 | -8.2% (inactive) | -8.9% (inactive) | 86.9% | -7.3% (inactive) | 87% | -0.492 (inactive) | -2.6e-05 (inactive) | 0.00737 (inactive) | 11% (inactive) | 23.1% (inactive) |
| CCN(CC)CCCN1C(=O)C(O)=C(C(=O)c2ccco2)C1c1ccc(C)o1 (stereo not drawn) | 330 | 22.9% (inactive) | -17.3% (inactive) | 106% | -22.2% (inactive) | 99.7% | -0.607 (inactive) | -3.7e-05 (inactive) | 0.00682 (inactive) | 8.72% (inactive) | 8.23% (inactive) |
| Cn1c(=O)[nH]c(=O)c2c1nc(Br)n2Cc1ccccc1F | 668 | 8.8% (inactive) | 19.4% (inactive) | 68.3% | 4.9% (inactive) | 106% | -0.467 (inactive) | -3.7e-05 (inactive) | 0.00509 (inactive) | 9.21% (inactive) | 12.8% (inactive) |
| COc1ccc(-c2cc(C(F)(F)F)n3ncc(C(=O)NCC4CCCO4)c3n2)cc1 (stereo not drawn) | 669 | 6.7% (inactive) | -1% (inactive) | 67.5% | 57.7% (inactive) | 95.2% | -0.00373 (active) | 2e-06 (inactive) | 0.00552 (inactive) | 13.6% (inactive) | 25.3% (inactive) |
| COc1ccc(NC(=O)CN(c2cc(C)cc(C)c2)S(=O)(=O)c2c(C)noc2C)cc1OC | 753 | -1.7% (inactive) | -15.7% (inactive) | 116% | -8.7% (inactive) | 117% | -0.551 (inactive) | -2.2e-05 (inactive) | 0.00583 (inactive) | 15.1% (inactive) | 38% (inactive) |
